# Giardia FBPA inh: blocks Giardia fructose-bisphosphate aldolase activity. A8B2U2. purified Giardia FBPA. Potency, µM (series often up to 59.6 µM), usual class: inhibitors. hit rate 0.71% among 290,000. AID 2451; further: nearly all actives have a fitted effect of over 55% in size
# Target sequence (A8B2U2 whole entry, looked up): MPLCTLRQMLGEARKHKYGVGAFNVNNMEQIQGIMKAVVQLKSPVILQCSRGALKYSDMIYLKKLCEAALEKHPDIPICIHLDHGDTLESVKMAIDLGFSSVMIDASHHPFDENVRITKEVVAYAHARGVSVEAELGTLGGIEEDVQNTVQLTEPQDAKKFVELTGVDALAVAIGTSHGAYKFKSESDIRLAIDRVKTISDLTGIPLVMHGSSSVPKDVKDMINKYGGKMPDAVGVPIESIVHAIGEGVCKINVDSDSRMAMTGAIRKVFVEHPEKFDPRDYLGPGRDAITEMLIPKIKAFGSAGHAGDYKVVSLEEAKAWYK
#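 Giardia FBPA (40 nM reagent) was preincubated 10 min at RT with compound (up to 57.5 uM final), then substrate plus GAPDH/TPI/NAD/arsenate coupling system with diaphorase/resazurin was added; resorufin fluorescence (525/598 nm) was read after 20 min.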
# Pf growth 96h: P. falciparum growth inhibition at 96 hour, primary screen for plastid delayed-death inhibitors. P. falciparum luciferase reporter growth, 96 h. Potency, µM (top dose mostly 28.7 µM), hits mostly inhibitors. hit rate 6.9% among 320,000
#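 Infected RBCs, 2% Hct / 0.05% parasitemia final; luciferase-reporter P. falciparum; cpd 96 h, 37 C, 5% CO2; luciferase detection reagent; luminescence.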
# Sm TGR block: S. mansoni TGR enzyme inhibition; hit rate 3% among 360,000; Q962Y6; Potency, µM (titrated, usually from 114 µM), usual class: inhibitors; purified TGR, DTNB reduction, TNB absorbance 405 nm; further: nearly all actives have a fitted effect of over 60% in size
#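 TGR 20 nM + NADPH 100 uM (dispensed conc.), cpd preinc 15 min RT; start with NADPH (500 uM addition) then DTNB (15 mM addition). Kinetic TNB absorbance, 405 nm filter. Four-parameter Hill fit across titration.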
# Pf growth 48h: P. falciparum growth inhibition at 48 hours (one generation); Potency, µM (titrated, usually from 28.7 µM), most hits filed as inhibitors; AID 504832; hit rate 5.9% among 310,000; P. falciparum luciferase growth in erythrocytes, 48 h
#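 Luminescence readout; reporter = integrated firefly luciferase in P. falciparum. RBC culture at 2% hematocrit, 0.1% parasitemia final, 37 C/5% CO2; decreased signal taken as growth inhibition.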
# HCMV antiviral: human cytomegalovirus inhibition. HFF cells, HCMV-luciferase reporter, 72 h; stronger effect = lower value. activity change, negative = inhibition, % at 57.5 µM. hit rate 4.5% among 410,000. AID 1259415; in the data active means activity change below about -60%; inconclusive means no clear call, values can overlap the other calls; inactive means above about -39%
#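 After 16 h attachment at 37C, HFF cells received test compound and HCMV-luciferase (1 PFU/cell); reporter luminescence read 72 h later, data normalized against buffer-only and known inhibitor Salinomycin.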
# Hits are given with their value; i = inactive; ? = inconclusive; nt = not tested or not shown; [ ] = dose if it differs, or a comment. Rows were chosen to be rich in hits. Some 14% of all compounds tested hit in one or more screens of this group. Unless noted, the call rests on the fitted dose curve; in most records, active means well fitted curve in the direction sought with a large enough effect; inconclusive means small, poorly fitted or top-dose-only effect, or another doubt; inactive means no such curve, though single readings can be large; an effect the other way counts as inactive or inconclusive.
SMILES,Giardia FBPA inh,Pf growth 96h,Sm TGR block,Pf growth 48h,HCMV antiviral
Cc1ccc(CSCCNC(=O)c2ccc(Cl)c(S(=O)(=O)N3CCOCC3)c2)cc1,i,5.22µM,i,nt,i
O=C(c1ccc(COc2ccc(Cl)cc2Cl)o1)N1CCCC1,nt,i,i,i,i
COc1ccc(C(=O)Nc2cccc(C(C)=O)c2)cc1OC,i,i,i,i,i
COc1cc(OC)cc(-c2c(-c3cccs3)c3cc(-c4cccc5[nH]ccc45)ccc3n2C)c1,nt,?,i,2.3µM,i
CCCCn1c(N)c(N(CC(C)C)C(=O)c2cc(-c3ccc(OC)c(OC)c3)nc3ccccc23)c(=O)[nH]c1=O,nt,?,i,1.3µM,i
CCN1C[C@@H]2[C@@H]3C(=O)N(C)C(=O)[C@@H]3[C@](Cc3ccccc3)(C1=O)N2C(=O)c1ccc(Cl)c(Cl)c1,nt,nt,nt,nt,i
Cc1ccc(Nc2c3c(nc4nncn24)CCC3)cc1C,nt,nt,i,nt,-88
C(=N\Nc1nc2ccccc2s1)/c1ccccn1,?,i,i,i,-97.3
CCOC(=O)C1=CCN(S(=O)(=O)c2ccc(C)cc2)C1c1ccc(Cl)c(Cl)c1 (stereo not drawn),nt,nt,nt,nt,i
Clc1cccc(Cl)c1-c1noc(CN2CCOCC2)n1,i,?,i,10µM,i
COc1ccc2nc(SC(C(=O)c3ccccc3)c3ccccc3)nc(C)c2c1 (stereo not drawn),i,13µM,i,?,i
COC(=O)[C@@H]1CC[C@H](C)[C@@H](c2ccc(C)cc2)N1C(=O)c1ccc(/C=N\OCC[C@@H]2C=C[C@H](OC(C)=O)[C@H](COC(C)=O)O2)cc1,i[12.9 µM],nt,nt,nt,nt
Cc1[nH]c2ccc(Cl)cc2c(=O)c1CN1CCCC1,i,i,28µM,i,i
COc1ccc(-c2nc(NC(=O)Cn3ccc(C(F)(F)F)n3)sc2C)cc1,i,13.1µM,i,nt,i
C[C@@H]1CN([C@@H](C)CO)C(=O)CCCn2nncc2CO[C@@H]1CN(C)S(=O)(=O)c1ccc(Oc2ccccc2)nc1,nt,nt,nt,nt,i
CC1=CC(C)CC(C)OC(=O)CC(c2ccc(O)cc2)NC(=O)C(Cc2c(Br)[nH]c3ccccc23)N(C)C(=O)C(C)NC(=O)C(C)C1 (stereo not drawn),nt,nt,nt,nt,-98
O=C(NCc1nc2ccccc2[nH]1)c1ccc(Cl)c(S(=O)(=O)N2CCCC2)c1,i,i,i,10.4µM,i
COc1ccc(CNc2cc(-c3ccoc3)ncn2)c(OC)c1,i,nt,nt,nt,nt
CC(=O)Nc1ccc(S(=O)(=O)NCC2CCC(C(=O)NCc3ccccc3)CC2)cc1 (stereo not drawn),i,i,i,i,i
C=CCn1c(SCC(=O)NCC2CCCO2)nc2scc(-c3ccco3)c2c1=O (stereo not drawn),i,nt,7.94µM,?,i
COC(=O)c1cc(NC(=O)C(C)c2ccc(CC(C)C)cc2)ccc1O (stereo not drawn),i,?,i,?,-79
CC(=O)Nc1ccc(NC(=O)c2cc(-c3cc(C)cc(C)c3O)n[nH]2)cc1,i,?,i,12µM,?
CCOC(=O)NC(N(O)c1cccc(Cl)c1)C(Cl)(Cl)Cl (stereo not drawn),i,i,28µM,i,i
CCOc1ccccc1NC(=O)C1CCCN(c2c(CC)c(C)nc3ncnn23)C1 (stereo not drawn),i,i,i,10.4µM,?
Cn1c(SCC(=O)Nc2ccc3c(c2)OCCO3)nnc1-c1ccncc1,i,i,i,i,i
SMILES,Giardia FBPA inh,Pf growth 96h,Sm TGR block,Pf growth 48h,HCMV antiviral
COCCn1nnnc1C(C(C)C)N1CCOCC1 (stereo not drawn),i,8.28µM,i,i,i
Cc1ccc(C(O)(COC(=O)C(C)C)COC(=O)C(C)C)c(O)c1,i,i,35.5µM,?,i
COc1ccc(Oc2c(C(F)(F)F)oc3cc(OCC(=O)O)ccc3c2=O)cc1,i,9.28µM,i,i,i
COc1ccc(C(=O)N2CCN(c3nc4c(OC)cccc4s3)CC2)cc1OC,nt,nt,i,nt,-84
C=CCOc1c(Br)cc(CNc2nccs2)cc1OC,i,0.37µM,i,?,?
COC(=O)c1c(NC(=O)c2nc3nc(C)cc(C(F)F)n3n2)sc2c1CCC2,i,5.2µM,i,?,i
C/C(=N\NC(=O)c1c(C)nc2ccccn12)c1ccc(O)cc1O,i,3.29µM,i,?,-82.3
O=C(CCSCCC(=O)NCc1cccs1)NCc1cccs1,i,i,39.8µM,i,i
